AMPAR-TARP mod = modulators of AMPA receptor GluA2-stargazin complexes; HEK293 GluA2+stargazin, membrane potential dye (FDSS), glutamate EC50; hits were called plate by plate, in both directions; O88602+P19491; AID 1259245; hit rate 3.5% among 40,000; calls only at 30 µM;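 active = any of four per-well response measures lying three or more SD from its plate-wide compound average, in either direction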
GIRK2 activator = GIRK2 channel activators by thallium flux. HEK293 GIRK2/NPY4 cells, thallium flux fluorescence. activation (% efficacy), % for hits at 75 µM. P48051. 34,000 tested, under 10 active;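 active = primary screen hit, no activity in plain HEK293 cells, and in GIRK2-only cells above 5% efficacy rising with concentration; inactive = the rest, including fluorescent compounds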;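 also: efficacy is normalized control-subtracted fluorescence 15 s after thallium addition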
Target sequence (P48051 whole entry, looked up): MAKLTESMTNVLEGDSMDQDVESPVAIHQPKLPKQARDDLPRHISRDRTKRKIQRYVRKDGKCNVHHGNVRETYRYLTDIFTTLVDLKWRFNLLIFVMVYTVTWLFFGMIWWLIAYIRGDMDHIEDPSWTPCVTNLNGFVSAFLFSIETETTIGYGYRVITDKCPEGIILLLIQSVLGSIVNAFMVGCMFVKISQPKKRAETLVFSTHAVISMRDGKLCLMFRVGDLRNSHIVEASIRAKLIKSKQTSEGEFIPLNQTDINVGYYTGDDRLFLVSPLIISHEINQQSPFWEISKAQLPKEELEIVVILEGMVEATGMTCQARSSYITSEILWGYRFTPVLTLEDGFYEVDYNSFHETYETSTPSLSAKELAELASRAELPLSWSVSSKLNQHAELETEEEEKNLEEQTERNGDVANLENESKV
Of the large screens only hits and unclear results are named; the others gave an inactive call. The entries come from a sample that favours hits as a whole.

CCCS(=O)(=O)N1CCCc2cc(NC(=O)Nc3ccccc3OCC)ccc21	none
CCOC(=O)Cn1c(C2CC(=O)N(c3cc(C)cc(C)c3)C2)nc2ccccc21 (configuration not stated)	none
NC(=O)Cn1nnn(-c2ccc(NC(=O)c3nc4ccccc4s3)cc2)c1=O	none
COc1ccc(NC(=O)Cn2nc(SC)c(S(=O)(=O)c3ccc(OC)cc3)c2N)cc1	none (no result: GIRK2 activator)
COc1ccc(S(=O)(=O)Nc2nc3ccccc3nc2NCCC2=CCCCC2)cc1	none (no result: GIRK2 activator)
Cc1cc(Nc2ccc(Cl)cc2)nc(-n2cc([N+](=O)[O-])cn2)n1	AMPAR-TARP mod active
Cn1c(=O)c2cc(C(=O)NCCN3CCOCC3)sc2n(C)c1=O	AMPAR-TARP mod active
CCOC(=O)Nc1nc(CC(=O)Nc2ccccc2CC)cs1	none (no result: AMPAR-TARP mod)
CCCS(=O)(=O)N1CCCc2cc(NS(=O)(=O)c3cc(C)ccc3OCC)ccc21	none (no result: GIRK2 activator)
O=C(NCC(O)(c1ccccc1)C(F)(F)F)C1COc2ccccc2O1 (configuration not stated)	none
COCCn1c(=O)c2c(nc(-n3nc(C)cc3C)n2Cc2ccc(F)cc2)n(C)c1=O	AMPAR-TARP mod active
O=S(=O)(NCC1(O)CCCC1)c1ccccc1Br	none
O=C(Nc1cccnc1)c1ccc(S(=O)(=O)NCc2cccs2)o1	none
O=C(NC1CCS(=O)(=O)C1)c1cccc(C(F)(F)F)c1 (configuration not stated)	none
CCN1CCc2c(sc(NC(=O)c3cc4ccccc4o3)c2-c2nc3ccccc3s2)C1	none (no result: GIRK2 activator)
CS(=O)(=O)c1ccc2nc(NC(=O)Cn3cccn3)sc2c1	none
COc1ccc(-c2nnc(NC(=O)c3cc(C)nn3C)o2)cc1OC	AMPAR-TARP mod active
CC(C)NC(=O)Cn1cc(-c2nc(-c3cnccn3)no2)ccc1=O	none
Cc1cc(C)n(CCNC(=O)Cn2c3c(c4ccccc42)CCC3)n1	none
Cn1c(=O)c2c(SCCN3CCCC3)ccnc2n(C)c1=O	AMPAR-TARP mod active
O=S(=O)(c1ccc(Oc2ccccc2)cc1)N1CCN(c2ccc3nncn3n2)CC1	none
CCCCN1CC(c2nc3ccccc3n2CCOc2cccc(OC)c2)CC1=O (configuration not stated)	none (no result: GIRK2 activator)
COc1ccccc1C(=O)Nc1sc(SCC(N)=O)nc1-c1ccccc1	AMPAR-TARP mod active
CN1CCN(c2nc(Nc3cccc(O)c3)nc3ccccc23)CC1	AMPAR-TARP mod active (no result: GIRK2 activator)
O=C(Nc1ccc(S(=O)(=O)Nc2nccs2)cc1)c1nc(-c2cnccn2)no1	AMPAR-TARP mod active
CCOC(=O)c1c(NC(=O)c2ccn(C)n2)sc2c1CCN(C(C)=O)C2	AMPAR-TARP mod active
COc1ccc(C2(CNS(=O)(=O)c3c(C)n[nH]c3C)CCCC2)cc1	AMPAR-TARP mod active
NC(=O)CSc1nc(-c2ccccc2)c(NC(=O)c2ccccc2Cl)s1	none
CNC(=O)C(=O)Nc1ccc2c(c1)N(C(=O)C(C)C)CCC2	none
CCOc1ccc2nc(N(CCN3CCOCC3)C(=O)c3ccc(S(C)(=O)=O)cc3)sc2c1	AMPAR-TARP mod active (no result: GIRK2 activator)
C#CCn1c(=NC(=O)c2cc(C)no2)sc2cc(C)ccc21	none
O=C(NCCc1c[nH]c2ccccc12)c1cc2n(n1)C(C(F)(F)F)CC(c1ccco1)N2 (configuration not stated)	AMPAR-TARP mod active (no result: GIRK2 activator)
NC(=O)c1ccc(NC(=O)Cc2cc(-c3cccs3)on2)cc1	none (no result: AMPAR-TARP mod)
COC(=O)c1ccc(C(=O)Nc2nnc(-c3cc(C)n(C)n3)o2)cc1	none
CNC(=O)CSc1nc(-c2ccccc2)c(NC(=O)CCc2ccccc2)s1	AMPAR-TARP mod active
COc1cccc(OCCOCC(O)CN2CCN(c3ccccc3F)CC2)c1 (configuration not stated)	AMPAR-TARP mod active (no result: GIRK2 activator)
COc1ccc(OC)c(S(=O)(=O)Nc2ccc3c(c2)N(S(=O)(=O)c2ccccc2)CCC3)c1	AMPAR-TARP mod active (no result: GIRK2 activator)
COCC(C)(O)CNC(=O)c1ccccc1C(F)(F)F (configuration not stated)	none
Cc1cc(-n2c(C)nc3ccccc3c2=O)ccc1NC(=O)Nc1cccs1	none
Cc1cc(C(=O)N2CCC3(CC2)OCCN3S(=O)(=O)c2cccs2)c(C)o1	AMPAR-TARP mod active
Cc1ccccc1C(=O)N1CCC2(CC1)CC(=O)c1ccccc1O2	AMPAR-TARP mod active (no result: GIRK2 activator)
Cc1c(NC(C)c2cc(Cl)ccc2O)c(=O)n(-c2ccccc2)n1C (configuration not stated)	AMPAR-TARP mod active (no result: GIRK2 activator)
O=C(CSc1ccc(-c2ccc3ccccc3c2)nn1)NCc1ccc2c(c1)OCO2	none
CCOc1ccc(-c2ccc(=O)n(CC(=O)N3CCCc4ccccc43)n2)cc1	none
Cc1ccc2c(c1)NC(SCC(=O)N1CCCCCC1)=NS2(=O)=O	none
COc1ccc(OC)c(NC(=O)Cn2c(=O)c(CNc3ccccc3)cc3ccc(C)cc32)c1	none (no result: GIRK2 activator)
COc1ccc(-n2ccnc(SCC(=O)Nc3c(C)cc(C)cc3C)c2=O)cc1	none (no result: GIRK2 activator)
O=C(Nc1ccccc1)N1CCC2(CC1)NC(=O)N(CCc1ccccc1)C2=O	none
Cn1c(=O)c2cc(C(=O)NCC(O)CO)sc2n(C)c1=O (configuration not stated)	none
COCC(C)(O)CNC(=O)c1cn(C)nc1OC (configuration not stated)	AMPAR-TARP mod active
CCCCN(C)C(=O)Cn1c(C2CC(=O)N(Cc3ccc(F)cc3)C2)nc2ccccc21 (configuration not stated)	AMPAR-TARP mod active
Cc1cc(-c2nnc(NC(=O)/C=C/c3ccccc3)o2)nn1C	none
COc1ccc(S(=O)(=O)Nc2ccc3c(c2)CCCN3S(=O)(=O)c2ccc(F)cc2)cc1	none (no result: GIRK2 activator)
Cc1cccc2sc(N(CCN3CCOCC3)C(=O)CSc3ccccc3)nc12	none
Cc1cc(C)c2c(n1)nn1c(NC(C)c3ccccc3)cc(C)nc21 (configuration not stated)	none
COc1ccc(OC)c2sc(N(CCN3CCOCC3)C(=O)CCc3ccccc3)nc12	none (no result: GIRK2 activator)
CCc1ccccc1-n1c(-c2ccccc2)cn2c3c(=O)n(CCOC)c(=O)n(C)c3nc12	AMPAR-TARP mod active (no result: GIRK2 activator)
COc1ccc(S(=O)(=O)N2CCCCC2CC(=O)NCc2ccccc2OC)cc1 (configuration not stated)	none (no result: GIRK2 activator)
CCOc1ccc(-c2ccc(=O)n(CCCC(=O)Nc3cccc(C(F)(F)F)c3)n2)cc1	none
COc1ccc(-c2cc(=O)c3cc(Br)ccc3o2)cc1OC	none (no result: GIRK2 activator)
Cc1nc(N2CCN(c3ccccc3)CC2)nc(NCc2ccccc2)c1[N+](=O)[O-]	none
COc1ccc(C)c2sc(N(CCN3CCOCC3)C(=O)c3ccc(Br)s3)nc12	AMPAR-TARP mod active (no result: GIRK2 activator)
COCC(C)(O)CNC(=O)c1cc(OC)cc(OC)c1 (configuration not stated)	none
Cc1cccc(Cn2c(C3CC(=O)N(Cc4ccccc4)C3)nc3ccccc32)c1 (configuration not stated)	AMPAR-TARP mod active (no result: GIRK2 activator)
Cc1nc(NCCNS(=O)(=O)c2ccc(Cl)c(Cl)c2)cc(N2CCOCC2)n1	none (no result: AMPAR-TARP mod)
COc1ccc(SCC(=O)Nc2ccccc2-c2nc3ccccc3s2)cc1	none
CC(=O)Nc1ccc(S(=O)(=O)NCC2CCN(Cc3ccco3)CC2)cc1	none
CN(C)S(=O)(=O)c1ccc(C(=O)NCC(O)(c2ccccc2)C2CC2)cc1 (configuration not stated)	none (no result: GIRK2 activator)
